According to the supplement of paper PMC6555819:

Tests used:
Experiment in all cases: PBM binding z-score (relative to random genomic background probes); higher = stronger binding; sequences stand for … in GC…GCGATTGACAGCGTAGAATGAAGG
[1] = tested on: PPARg:RXRa DBDmut IVT, anti-RXR (DBD mutation: RXRa K156A/R161A, NR concentration 270 nM, RXRa partner concentration 90 nM)
Method in brief: (§1)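 Custom Agilent 4×180K protein-binding microarrays carried double-stranded probes, each with a 34-nt variable region. These regions held direct-repeat seeds, single-nucleotide variants, half-site ablations and random human genomic background sequences. Ligand-free nuclear receptor dimers were incubated on the arrays for 1 h, antibodies against each partner (one per run) detected binding, and scanned fluorescence was regression-normalized. Binding z-scores take the random background probes as reference.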

[2] = tested on: PPARg:RXRa IVT, anti-PPARg (NR concentration 270 nM, RXRa partner concentration 90 nM)
Method in brief: as §1

[3] = tested on: PPARg DBDmut:RXRa IVT, anti-PPARg (DBD mutation: PPARg1 K132A/R137A, NR concentration 270 nM, RXRa partner concentration 90 nM)
Method in brief: as §1

[4] = tested on: PPARg DBDmut IVT, anti-PPARg (DBD mutation: PPARg1 K132A/R137A, NR concentration 270 nM)
Method in brief: as §1

[5] = tested on: PPARg homodimer (NR concentration 180 nM)
Method in brief: as §1

[6] = tested on: PXR:RXRa (NR concentration 270 nM, RXRa partner concentration 90 nM)
Method in brief: as §1

[7] = tested on: PXR homodimer (NR concentration 270 nM)
Method in brief: as §1

[8] = tested on: RARa:RXR (NR concentration 270 nM, RXRa partner concentration 90 nM)
Method in brief: as §1

[9] = tested on: RARa homodimer (NR concentration 270 nM)
Method in brief: as §1

[10] = tested on: RARb:RXRa (NR concentration 270 nM, RXRa partner concentration 90 nM)
Method in brief: as §1

[11] = tested on: RARb homodimer (NR concentration 270 nM)
Method in brief: as §1

[12] = tested on: RARg:RXRa (NR concentration 270 nM, RXRa partner concentration 90 nM)
Method in brief: as §1

[13] = tested on: RARg homodimer (NR concentration 270 nM)
Method in brief: as §1

[14] = tested on: RXRa DBDmut IVT, anti-RXR (DBD mutation: RXRa K156A/R161A, NR concentration 90 nM)
Method in brief: as §1

[15] = tested on: RXRa homodimer (NR concentration 180 nM)
Method in brief: as §1

[16] = tested on: THRa:RXRa (NR concentration 90 nM, RXRa partner concentration 90 nM)
Method in brief: as §1

[17] = tested on: THRa homodimer (NR concentration 90 nM)
Method in brief: as §1

[18] = tested on: VDR homodimer (NR concentration 270 nM)
Method in brief: as §1

Sequence | PBM binding z-score [1] | PBM binding z-score [2] | PBM binding z-score [3] | PBM binding z-score [4] | PBM binding z-score [5] | PBM binding z-score [6] | PBM binding z-score [7] | PBM binding z-score [8] | PBM binding z-score [9] | PBM binding z-score [10] | PBM binding z-score [11] | PBM binding z-score [12] | PBM binding z-score [13] | PBM binding z-score [14] | PBM binding z-score [15] | PBM binding z-score [16] | PBM binding z-score [17] | PBM binding z-score [18]
TCTATTAGTTGAAGGGCAATCGACGAGTCCGTTT | 2.4 | 0.352 | -0.193 | -0.223 | 0.916 | 0.833 | 0.904 | 0.162 | 0.81 | 1.24 | 0.87 | 0.355 | 0.467 | 1.61 | 0.559 | 0.0989 | -0.0938 | 1.42
TCTAGTTGGTCAAAGGTCCCACACTCGAAATGCG | 2.94 | 3.27 | 0.799 | 1.15 | 1.16 | 0.98 | -0.0577 | 1.49 | 1.06 | 1.67 | 1.47 | 1.55 | 1.05 | 1.26 | 1.75 | 0.71 | 0.58 | 0.39
AATACAGGGTCACTAGTCCAGAGTAGGTACGAAT | 3.25 | 4.67 | 0.95 | 0.987 | 1.66 | 2.97 | 0.58 | 3.7 | 1.03 | 3.99 | 3.23 | 4.5 | 4.83 | 2.7 | 4.87 | 3.31 | 1.32 | 2.27
CCGAGTAGGTTAGGGGGCATTCAGGCAACGGTGA | 2.55 | 4.72 | 4.62 | 4.7 | 2.25 | 2.19 | 1.47 | 2.41 | 0.807 | 2.11 | 2.12 | 2.21 | 1.79 | 1.54 | 2.03 | 2.4 | 1.37 | 2.8
GCTGCTAGGTCAGGTCGGTCAGCTAACGGGTACG | 2.59 | 2.88 | -0.904 | -0.563 | 0.777 | 0.726 | -0.37 | 1.37 | -0.616 | 3.88 | 3.44 | 3.03 | 4.28 | 0.46 | 1.23 | 2.48 | 0.932 | 0.733
AATACAGGGGCACTAGGCCAGAGTAGGTACGAAT | 2.1 | 3.75 | 0.831 | 0.38 | 0.784 | -0.286 | -0.158 | -0.2 | -0.664 | 1.16 | 0.82 | 0.814 | 0.835 | 0.764 | 0.611 | 0.473 | -0.285 | 0.185
GCAGACAGGTGAAACGCAGGTAACTCTGGGTGGC | 1.28 | 0.558 | -1.09 | -1.05 | -0.859 | -0.322 | -1.1 | 0.0559 | -1.16 | 0.63 | -0.101 | 0.724 | 0.0252 | -0.652 | 0.337 | 0.963 | -0.802 | -0.811
TAGCCTAGGTCACTCAGGGGCCAGTATAGAAAGC | 1.65 | 3.3 | 0.795 | 0.141 | 1.5 | 1.73 | -0.391 | 3.07 | -0.348 | 3.99 | 3.61 | 5.91 | 5.25 | 0.581 | 2.94 | 3.17 | 0.528 | 0.664
